From PubChem BioAssay (Tox21) come the findings set out here.

A number with no mark means an inactive call. Inconclusive results are not listed. Activity calls are given as the source filed them. Unless noted, the call rests on the fitted dose curve.

Assay [1] is described as follows: Nuclear factor erythroid 2-related factor 2/antioxidant responsive element (Nrf2/ARE) small molecule agonists: qHTS cell viability counter screen in human keratinocytes (AID 1919968; active means well fitted curve in the direction sought with a large enough effect in the repeat runs; an effect the other way counts as inactive or inconclusive; further: nearly all actives have a fitted effect of over 55% in size). An outline of the steps: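 Measured as CellTiter-Fluor fluorescence, this readout tracks cytotoxicity in the same wells as the ARE-luciferase screen. HaCaT reporter cells (1,500/well) received compounds after a 5 h pre-incubation and were exposed for 23 h.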

The nature of assay [2]: Nuclear factor erythroid 2-related factor 2/antioxidant responsive element (Nrf2/ARE) small molecule agonists: luciferase reporter gene qHTS assay in human keratinocytes (AID 1919969). Further: nearly all actives have a fitted effect of over 35% in size. Further: potency means the concentration at half of the fitted maximal effect.
Assay [3] deals with Gonadotropin-releasing hormone receptor (Homo sapiens) (UniProt P30968). Description: Human gonadotropin-releasing hormone receptor (GnRHR) small molecule agonists, calcium flux assay in GnRHR-HEK293 cells (AID 1920063). Further: nearly all actives have a fitted effect of over 35% in size. The essentials:
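Fluorescence kinetics (480 nm excitation, 540 nm emission; 3 min, 1 s steps) report calcium mobilisation in human GnRHR-HEK293 cells in agonist mode. Dye incubation: 1 h, 37 C.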
In general terms: Calcium flux is commonly read through the fluorescence of an indicator in the cells.

The target in assay [4] is KiSS-1 receptor (Homo sapiens) (UniProt Q969F8). Briefly: Human kisspeptin (KISS1R) small molecule agonists, calcium flux assay in KISS1R-HEK293 cells (AID 1920064; active means well fitted curve in the direction sought with a large enough effect in the repeat runs; an effect the other way counts as inactive or inconclusive). The essentials: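 Measures KISS1R agonism through calcium-sensitive dye fluorescence in stably transfected HEK293 cells, read for 3 min after pin-tool compound delivery; 15-point titrations in triplicate.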
Sequence of KiSS-1 receptor (Homo sapiens) (Q969F8 whole entry, looked up): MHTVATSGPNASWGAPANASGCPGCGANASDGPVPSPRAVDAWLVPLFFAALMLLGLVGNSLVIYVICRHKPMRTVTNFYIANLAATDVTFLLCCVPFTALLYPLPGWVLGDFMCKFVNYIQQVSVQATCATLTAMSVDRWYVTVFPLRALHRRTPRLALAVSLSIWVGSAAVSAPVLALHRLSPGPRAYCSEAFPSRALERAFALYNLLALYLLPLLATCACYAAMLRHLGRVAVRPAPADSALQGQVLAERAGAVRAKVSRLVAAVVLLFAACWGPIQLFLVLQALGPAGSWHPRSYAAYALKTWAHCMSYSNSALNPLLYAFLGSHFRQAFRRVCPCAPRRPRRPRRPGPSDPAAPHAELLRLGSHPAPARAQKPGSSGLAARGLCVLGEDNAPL

A short description of assay [5]: G protein-coupled receptor (GPCR) small molecule agonists, calcium flux assay: HEK293 wild type cell line counter screen (AID 1920065). The essentials: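 Readout: fluorescence at 480 nm excitation/540 nm emission, sampled at 1 s intervals for 3 min. Cells had been cultured 18 h, then dye-loaded 1 h at 37 C before compound or ATP addition.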
A short description of assay [6]: p53 small molecule agonists, cell-based qHTS assay with human liver microsomes (AID 1963577). The essentials: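 Fluorescence of the beta-lactamase reporter in p53RE-bla cells, detected with LiveBLAzer substrate (2 h, room temperature, dark), served as the read-out after 16 h compound exposure at 37 C with human liver microsomes and NADPH, each 0.5 mg/mL final.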
For orientation: qHTS replaces the single test concentration by a dilution series.

A short description of assay [7]: p53 small molecule agonists, cell-based qHTS assay with rat liver microsomes (AID 1963578). An outline of the steps: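 Cells carrying a p53 response element–beta-lactamase reporter were plated and rested 5 h, then dosed with compound in DMSO plus rat liver microsomes and NADPH, each at 0.5 mg/mL final. After 16 h at 37 C, LiveBLAzer substrate was added for 2 h.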

Assay [8] is described as follows: p53 small molecule agonists, cell-based qHTS assay with human liver microsomes: qHTS cell viability counter screen (AID 1963579). Further: nearly all actives have a fitted effect of over 45% in size. An outline of the steps: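 Cytotoxicity counter screen: p53RE-bla, 4,000 cells/well; 5 h settle, 37 C/5% CO2; cpd + HLM 0.5 mg/mL + NADPH 0.5 mg/mL (final); 16 h, 37 C; CellTiter-Glo, 30 min RT, luminescence.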
A short description of assay [9]: p53 small molecule agonists, cell-based qHTS assay with rat liver microsomes: qHTS cell viability counter screen (AID 1963580). Further: nearly all actives have a fitted effect of over 45% in size. An outline of the steps:
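HCT-116 p53RE-bla, 4,000 cells/well, 5 h pre-incubation; cpd + rat liver microsomes 0.5 mg/mL + NADPH 0.5 mg/mL (final); 16 h, 37 C; CellTiter-Glo, 30 min RT; luminescence.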

Assay [10] in a line: p53 small molecule agonists, cell-based qHTS assay: qHTS cell viability counter screen (AID 1963581). Further: nearly all actives have a fitted effect of over 45% in size. The essentials: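 In the same plates used for the p53 bla reporter, HCT-116 cells given compounds for 16 h at 37 C received CellTiter-Glo; luminescence was recorded 30 min later at room temperature.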
A short description of assay [11]: p53 small molecule agonists, cell-based qHTS assay (AID 1963582; active means well fitted activation curve with a large enough effect in the signal ratio in the repeat runs, not every such curve was filed as active; the % refers to the signal ratio). An outline of the steps: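 Compounds are pin-transferred in DMSO onto p53RE-bla cells and incubated 16 h at 37 C. The B/G FRET beta-lactamase substrate is then applied for 2 h at RT and fluorescence recorded.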
Assay [12] addresses 5-hydroxytryptamine receptor 2A (Homo sapiens) (UniProt P28223). Description: 5-hydroxytryptamine receptor 2A (HTR2A) small molecule antagonists, cell-based qHTS assay (AID 1963586). Further: nearly all actives have a fitted effect of over 45% in size. An outline of the steps: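 Antagonist-mode intracellular calcium assay: DOI (4 nM) added after 5 min compound pre-incubation at room temperature to dye-loaded HTR2A-CHO cells. Fluorescence followed for 3 min, sampled every second.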

For assay [13] the target is unchanged. Description: 5-hydroxytryptamine receptor 2A (HTR2A) small molecule agonists, cell-based qHTS assay (AID 1963587). Further: nearly all actives have a fitted effect of over 30% in size. The essentials: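 Kinetic calcium-flux fluorescence (2 min, 1 sec intervals) after compound addition in agonist mode. HTR2A-CHO cells were cultured 18 h, then dye-loaded 1 h at 37 C.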
The target in assay [14] is Muscarinic acetylcholine receptor M1 (Homo sapiens) (UniProt P11229). Briefly: Cholinergic receptor muscarinic 1 (CHRM1) small molecule antagonists, cell-based qHTS assay (AID 1963588). Further: nearly all actives have a fitted effect of over 40% in size. The essentials:
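CHRM1-CHO calcium-flux assay, antagonist mode. Cells were seeded 18 h, dye-loaded 1 h at 37 C and given compound for 5 min at RT, then acetylcholine was added at 50nM. FDSS fluorescence was read 3 min; 15 concentrations, three runs.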

Assay [15] shares this target. Briefly: Cholinergic receptor muscarinic 1 (CHRM1) small molecule agonists, cell-based qHTS assay (AID 1963589). Further: nearly all actives have a fitted effect of over 35% in size. An outline of the steps:
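Each compound was tested at 15 concentrations across three independent runs on dye-loaded CHO cells stably expressing human CHRM1, reading intracellular calcium fluorescence kinetically at 1 sec intervals.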

A short description of assay [16]: cAMP Responsive Elements (CRE) small molecule agonists, cell-based qHTS assay (AID 1963590). The essentials: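 Cell line: CRE-bla HEK 293T; medium DMEM/10% dialyzed FBS/0.1 mM NEAA/1 mM pyruvate/25 mM HEPES; 3 h compound exposure; beta-lactamase FRET readout after 2 h substrate loading at RT.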
A short description of assay [17]: cAMP Responsive Elements (CRE) small molecule antagonists, cell-based qHTS assay (AID 1963591; active means well fitted inhibition curve with a large enough effect in the signal ratio in the repeat runs, not every such curve was filed as active; the % refers to the signal ratio). The essentials:
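Inhibition of NKH477-driven (0.25 uM final) CRE-beta-lactamase signal in HEK293T cells, 3 h compound exposure at 37 °C, detected by FRET substrate fluorescence.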

Assay [18] concerns the target Beta-2 adrenergic receptor (Homo sapiens) (UniProt P07550). Description: Adrenergic beta2 receptor (ADRB2) small molecule antagonists, cell-based qHTS assay (AID 1963592). Further: series mostly up to about 92 µM; nearly all actives have a fitted effect of over 50% in size. An outline of the steps:
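Cells (CHO, stable ADRB2 overexpression) incubated 18-20hr at 37C; compounds added from DMSO; agonist mix (1nM isoproterenol, 100uM IBMX, 25uM Ro-20-1724) added; 0.5hr RT; d2-cAMP and anti-cAMP-cryptate added; 1hr RT; 665/615 nm read.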

The target in assay [19] is D(2) dopamine receptor (Homo sapiens) (UniProt P14416). Briefly: Dopamine D2 receptor (DRD2) small molecule agonists, cell-based qHTS assay (AID 1963594). Further: nearly all actives have a fitted effect of over 35% in size. The essentials: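 cAMP accumulation in DRD2-HEK293 cells measured by HTRF after 1 h detection; compounds added 10 min before NKH477 (200nM […]) forskolin-analogue stimulation, 30 min at room temperature, with Ro20-1724 present at 0.1 mM final.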
Sequence of D(2) dopamine receptor (Homo sapiens) (P14416 whole entry, looked up): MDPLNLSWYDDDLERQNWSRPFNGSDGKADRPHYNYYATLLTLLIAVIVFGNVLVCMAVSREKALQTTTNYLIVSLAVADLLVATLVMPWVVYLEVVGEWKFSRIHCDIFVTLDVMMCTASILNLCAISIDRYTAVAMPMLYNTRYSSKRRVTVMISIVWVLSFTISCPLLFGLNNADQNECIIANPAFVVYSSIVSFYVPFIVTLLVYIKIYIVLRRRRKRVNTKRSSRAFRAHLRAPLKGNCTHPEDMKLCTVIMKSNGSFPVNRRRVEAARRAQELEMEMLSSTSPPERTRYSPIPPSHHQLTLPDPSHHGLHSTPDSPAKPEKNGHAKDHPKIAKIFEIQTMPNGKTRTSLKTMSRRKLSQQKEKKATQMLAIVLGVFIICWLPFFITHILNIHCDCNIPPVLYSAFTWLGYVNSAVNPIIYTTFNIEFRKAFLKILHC

The target is the same in assay [20]. Description: Dopamine D2 receptor (DRD2) small molecule antagonists, cell-based qHTS assay (AID 1963595; active means well fitted inhibition curve with a large enough effect in the signal ratio in the repeat runs, with a control signal flat; the % refers to the signal ratio). The essentials:
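Cells were plated and grown for 24 h at 37 °C. Ro20-1724 (0.1 mM final) went in first, then compound for 10 min. NKH477 (200 nM) with quinpirole (12 nM) followed for 30 min at RT, then HTRF detection reagents for 1 h.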

Sequence of Gonadotropin-releasing hormone receptor (Homo sapiens) (P30968 whole entry, looked up): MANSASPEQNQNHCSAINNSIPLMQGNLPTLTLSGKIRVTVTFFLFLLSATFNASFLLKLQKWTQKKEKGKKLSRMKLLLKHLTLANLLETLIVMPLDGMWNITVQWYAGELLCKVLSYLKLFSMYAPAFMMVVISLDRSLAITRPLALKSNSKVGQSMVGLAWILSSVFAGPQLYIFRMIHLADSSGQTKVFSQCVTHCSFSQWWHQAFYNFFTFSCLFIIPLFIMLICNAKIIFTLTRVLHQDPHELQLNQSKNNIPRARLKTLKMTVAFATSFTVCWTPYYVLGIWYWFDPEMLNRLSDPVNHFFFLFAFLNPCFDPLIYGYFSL
Sequence of Muscarinic acetylcholine receptor M1 (Homo sapiens) (P11229 whole entry, looked up): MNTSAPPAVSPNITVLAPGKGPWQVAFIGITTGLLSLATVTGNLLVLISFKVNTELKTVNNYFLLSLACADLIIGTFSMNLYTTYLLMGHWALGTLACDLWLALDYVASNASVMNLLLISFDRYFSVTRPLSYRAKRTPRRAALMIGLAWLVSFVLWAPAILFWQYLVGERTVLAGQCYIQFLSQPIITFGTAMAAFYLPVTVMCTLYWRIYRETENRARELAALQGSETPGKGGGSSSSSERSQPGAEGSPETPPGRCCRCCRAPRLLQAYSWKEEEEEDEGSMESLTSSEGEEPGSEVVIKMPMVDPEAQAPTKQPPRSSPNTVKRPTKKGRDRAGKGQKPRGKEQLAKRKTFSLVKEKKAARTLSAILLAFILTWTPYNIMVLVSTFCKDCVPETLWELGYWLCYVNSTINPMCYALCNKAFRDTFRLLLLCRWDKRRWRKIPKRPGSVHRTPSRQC
Sequence of Beta-2 adrenergic receptor (Homo sapiens) (P07550 whole entry, looked up): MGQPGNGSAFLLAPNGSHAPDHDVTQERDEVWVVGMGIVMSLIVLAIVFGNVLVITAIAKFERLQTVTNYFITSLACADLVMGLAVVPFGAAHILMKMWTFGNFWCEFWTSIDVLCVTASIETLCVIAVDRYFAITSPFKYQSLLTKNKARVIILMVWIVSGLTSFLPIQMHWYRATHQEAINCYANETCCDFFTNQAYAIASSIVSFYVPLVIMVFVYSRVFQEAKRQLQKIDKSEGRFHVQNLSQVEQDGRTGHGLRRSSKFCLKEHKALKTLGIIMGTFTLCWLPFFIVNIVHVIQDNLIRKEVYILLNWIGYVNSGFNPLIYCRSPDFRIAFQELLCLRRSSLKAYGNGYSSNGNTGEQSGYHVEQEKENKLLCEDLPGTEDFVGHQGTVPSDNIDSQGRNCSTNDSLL
Sequence of 5-hydroxytryptamine receptor 2A (Homo sapiens) (P28223 whole entry, looked up): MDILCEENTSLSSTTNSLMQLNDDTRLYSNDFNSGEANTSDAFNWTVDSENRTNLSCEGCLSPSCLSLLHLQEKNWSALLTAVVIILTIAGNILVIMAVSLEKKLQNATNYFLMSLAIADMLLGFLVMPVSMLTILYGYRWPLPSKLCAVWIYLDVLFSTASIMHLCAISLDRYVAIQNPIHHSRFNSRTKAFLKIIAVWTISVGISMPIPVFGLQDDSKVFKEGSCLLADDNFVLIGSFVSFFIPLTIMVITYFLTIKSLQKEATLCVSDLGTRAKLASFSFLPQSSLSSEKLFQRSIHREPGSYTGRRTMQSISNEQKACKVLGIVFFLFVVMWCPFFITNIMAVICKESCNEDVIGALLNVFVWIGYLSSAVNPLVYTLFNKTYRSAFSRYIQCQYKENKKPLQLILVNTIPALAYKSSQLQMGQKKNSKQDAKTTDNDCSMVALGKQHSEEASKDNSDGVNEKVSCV

Consider `O=C(O)c1snc(Cl)c1Cl`, for which the Potency entry in [1], in assay [3], in assay [6], in [7], in assay [8] and in assay [9] was “inactive” in each case. Besides, the Potency result in assay [10], in assay [11], in [12], in assay [13], in [14] and in [15] was “inactive” throughout. In addition, the Potency result in [16], in assay [17], in assay [18], in assay [19] and in assay [20] was “inactive” each time. For the same compound, the Potency in assay [2] is 68.6 µM (active). Further, the result in [4] and in assay [5] was inactive.

As for `O=C1OC(OC(=O)c2cccnc2Nc2cccc(C(F)(F)F)c2)c2ccccc21` (centres undefined), the Potency entry in [1], in assay [3], in assay [6], in [7], in assay [8] and in [9] was “inactive” in each case. The Potency entry in assay [10], in assay [11], in [12], in [13], in [14] and in [15] was “inactive” each time. Further, the Potency result in [16], in [17], in assay [18] and in [20] was “inactive” throughout. Besides, in assay [2], the Potency was 13.3 µM (active). For the same compound, the outcome in assay [4] and in assay [5] was inactive.

For `CN(C(=O)C(Cl)Cl)c1ccc(OC(=O)c2ccco2)cc1`, the Potency result in assay [1], in assay [2], in assay [3], in assay [6], in assay [7] and in [8] was “inactive” throughout. Further, the Potency result in [9], in assay [10], in assay [11], in assay [12], in assay [13] and in assay [14] was “inactive” throughout. Besides, the Potency entry in [15], in assay [16], in [17], in [18], in assay [19] and in assay [20] was “inactive” each time. The result in assay [4] and in assay [5] was inactive.

As to `Cc1cscn1`, the Potency result in [1], in [2], in [3], in assay [6], in assay [7] and in assay [8] was “inactive” throughout. Further, the Potency result in [9], in [10], in [11], in assay [12], in assay [13] and in assay [14] was “inactive” throughout. For the same compound, the Potency entry in assay [15], in [16], in assay [17], in [18], in [19] and in assay [20] was “inactive” throughout. The result in assay [4] and in assay [5] was inactive.

On to `O=C(OOC(=O)c1ccccc1)c1ccccc1`, for which the Potency entry in assay [1], in assay [2], in assay [3], in assay [6], in assay [7] and in assay [8] was “inactive” in each case. Further, the Potency result in assay [9], in [10], in [11], in assay [12], in assay [13] and in [14] was “inactive” throughout. The Potency result in assay [15], in [16], in [17], in assay [18], in assay [19] and in assay [20] was “inactive” throughout. The outcome in assay [4] and in assay [5] was inactive.

`CC(O)CN(CCCN(C)C)CCCN(C)C` (centres undefined): the Potency entry in [1], in assay [2], in assay [3], in [6], in assay [7] and in assay [8] was “inactive” throughout. Also, the Potency result in assay [9], in assay [10], in assay [11], in assay [12], in assay [13] and in [14] was “inactive” each time. Further, the Potency result in assay [15], in [16], in assay [17], in assay [18], in [19] and in assay [20] was “inactive” each time. The result in assay [4] and in assay [5] was inactive.

`CCN(CC)C(C)=O`: the Potency result in [1], in assay [2], in assay [3], in assay [6], in assay [7] and in assay [8] was “inactive” in each case. The Potency result in assay [9], in assay [10], in assay [11], in assay [12], in [13] and in assay [14] was “inactive” throughout. Moreover, the Potency result in assay [15], in assay [16], in [17], in assay [18], in assay [19] and in assay [20] was “inactive” in each case. For the same compound, the result in [4] and in assay [5] was inactive.
